# Laboratory results: PubChem BioAssay AID1486 (The Scripps Research Institute Molecular Screening Center, 2009)
# Hit rate of the full screen: of about 220,000 compounds, about 2,400 (1.1%) were called active.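 The calls were made as follows: active = inhibition above a per-campaign cutoff, the mean inhibition of all tested compounds plus 3 SD (cut at about 27% in these data); inactive = the rest.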 Shown is part of a subset that was picked to be rich in actives.
# Test: growth loss in parental Ba/F3 cells – cell-based, murine pro-B, CellTiter-Glo luminescence, counter-screen for JAK2V617F inhibitor project (AID 1486);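 also: 0% = DMSO wells and 100% = JAK Inhibitor I control wells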
# Settings: Ba/F3 parental viability, CellTiter-Glo ATP luminescence; at 5.6 µM; active compounds read high
row,Structure (SMILES),inhibition
1,Cc1cc(C)n(-c2cc(Oc3ccccc3)ncn2)n1,4.63% (inactive)
2,Nc1ccc(N=Nc2ccccc2Cl)c(N)n1,-6.75% (inactive)
3,CC1(C)CC(=O)C(C=NCCC2=CCCCC2)=C(O)C1,6.01% (inactive)
4,O=C(COc1ccccc1F)NNC(=O)c1ccc(N2CCCCC2)c([N+](=O)[O-])c1,2.6% (inactive)
5,Cc1cc(NCc2cccnc2)no1,1.06% (inactive)
6,COC(=O)C1=C(N)Oc2c(oc(CO)cc2=O)C1c1c(F)cccc1Cl (configuration not stated),1.36% (inactive)
7,CC(=O)c1sc(NC(=O)c2cccc3ccccc23)nc1C,4.12% (inactive)
8,COC(=O)c1cccc(NS(C)(=O)=O)c1,-2.38% (inactive)
9,COc1ccc(Nc2nc(-c3ccccc3)cs2)cc1,4.08% (inactive)
10,COCCCNC(=O)Cn1cc(/C=C(\C#N)C(=O)N2CCN(c3ccccc3)CC2)c2ccccc21,2.71% (inactive)
11,CC1CCCN(S(=O)(=O)c2ccc(C(=O)Nc3nnc(-c4ccncc4)o3)cc2)C1 (configuration not stated),6.63% (inactive)
12,COc1ccc(CCNC(=O)CC2SC(=Nc3cc(C)cc(C)c3)NC2=O)cc1OC (configuration not stated),2.92% (inactive)
13,O=C(O)CCCC(=O)Nc1ccc(Oc2cccc(C(F)(F)F)c2)nc1,-1.72% (inactive)
14,CCOC(=O)/C(=N\Nc1ccccc1[N+](=O)[O-])c1csc(Nc2ccccc2)n1,12% (inactive)
15,CC1=NOC(=O)/C1=C\c1ccccc1,-2.02% (inactive)
16,CCOc1cccc(-n2nnnc2-c2ccc(OC)cc2)c1,56.8% (active)
17,CC1CCCCN1S(=O)(=O)c1ccc(S(=O)(=O)N(CC(=O)Nc2ccccc2)Cc2cccs2)cc1 (configuration not stated),1.87% (inactive)
18,Cc1cc(CNC(=O)c2cccc([N+](=O)[O-])c2)c2ccccc2n1,-2.87% (inactive)
19,COC(=O)c1ccc(/C=N/N2C(C)CCCC2C)cc1 (configuration not stated),-0.91% (inactive)
20,CCCC1=Nc2cc(C(=O)NCc3ccco3)ccc2Sc2ccccc21,80.2% (active)
21,Cc1ccc(-c2nn(-c3ccccc3)cc2CN(Cc2ccccc2)C(=O)CCC(=O)O)o1,6.11% (inactive)
22,COc1cc(Cl)c(C)cc1NC(=O)[C@@H]1CCCN1C(=O)c1cccs1,6.13% (inactive)
23,CC(C)(C)C(=O)OCc1nc(-c2ccc(O)c(O)c2)cs1,55.4% (active)

row,Structure (SMILES),inhibition
1,O=S(=O)(NCc1ccco1)c1cnc(Cl)c(Cl)c1,-2.02% (inactive)
2,Cc1ccc2c(c1)C(O)(CC(=O)c1cccc(-n3cccc3)c1)C(=O)N2 (configuration not stated),9.56% (inactive)
3,COc1ccc(C(=O)Nc2nc(-c3ccc(OC)cc3)c(-c3ccc([N+](=O)[O-])cc3)s2)cc1,61.3% (active)
4,COc1ccc(-n2nnnc2-c2nc3ccccc3s2)cc1,2.01% (inactive)
5,Cc1nnc(N/N=C/c2ccccn2)[nH]c1=O,1.19% (inactive)
6,COc1cccc(Nc2nnc(SCC(=O)N3CC(=O)Nc4ccccc43)s2)c1,-3.89% (inactive)
7,Cc1ccc2cc(/C=N/NC(=O)[C@@H]3CCCN3)c(Cl)nc2c1,0.27% (inactive)
8,COc1ccc(CS(=O)/C(Cl)=C(/Cl)C(=O)Nc2ccc(OC)nc2)cc1 (configuration not stated),104% (active)
9,Cc1ccccc1NC(=O)CN1C(=O)N/C(=C\c2cccn2-c2cccc(C(=O)O)c2)C1=O,7.07% (inactive)
10,O=C(Nc1nc2ccc([N+](=O)[O-])cc2s1)c1ccncc1,-4.75% (inactive)
11,Cc1cc(N)n(-c2ccc(S(=O)(=O)N3CCCC3)cc2[N+](=O)[O-])n1,4.29% (inactive)
12,Cc1ccc(OC(=O)c2c(C)nn(-c3ccccc3)c2C)cc1,-2.11% (inactive)
13,CNc1nnc(-c2ccco2)s1,-0.97% (inactive)
14,O=C(COC(=O)CNC(=O)c1ccccc1F)NCC(F)(F)F,0.89% (inactive)
15,Cc1nc2ccccc2nc(=O)c1NNc1ccc([N+](=O)[O-])cc1,4.24% (inactive)
16,O=C(Nc1ccc(Cl)cc1)N1CCc2[nH]c3ccccc3c2C1,4.99% (inactive)
17,O=C1NC(c2ccc(-c3ccccc3[N+](=O)[O-])o2)C(C(=O)c2ccc(Cl)cc2)C(O)(C(F)(F)F)N1 (configuration not stated),6.99% (inactive)
18,COc1ccc(Nc2cc(Cl)ccc2C(=O)O)cn1,-9.44% (inactive)
19,CCOC(=O)C1(S(=O)(=O)c2ccccc2)CCN(Cc2ccccc2)CC1,8.01% (inactive)
20,Clc1ccc(C[n+]2cc(-c3ccc(Cl)cc3)n3c2CCC3)cc1,58.9% (active)
21,CCOC(=O)c1ccc(NC(=O)Cn2nnc(-c3ccc(C)cc3)n2)cc1,1.76% (inactive)
22,Cc1ccc(C2CC(=O)NC(SCC(=O)OCc3ccccc3)=C2C#N)o1 (configuration not stated),2.62% (inactive)
23,Cc1cc(OCCN2CCCC2)ccc1C(C)C,1.72% (inactive)

row,Structure (SMILES),inhibition
1,CN(C)S(=O)(=O)c1ccc(C(=O)NCC(C)(C)N2CCOCC2)cc1,0.19% (inactive)
2,Cc1nn(-c2ccc([N+](=O)[O-])cc2)c(N)c1-c1ccccc1,-2.11% (inactive)
3,COC(=O)C(C)NC(=O)COc1ccc2ccccc2c1 (configuration not stated),1.41% (inactive)
4,Cc1ccc(-c2cnc(NC(=O)CCC(=O)N(C)Cc3ccccc3)n2C)cc1,62.4% (active)
5,COc1cccc(CC2(CO)CCCN(Cc3nc(-c4cccs4)oc3C)C2)c1 (configuration not stated),10.4% (inactive)
6,COc1ccc(Cl)cc1NC(=O)NC(C)C(C)(C)C (configuration not stated),2.98% (inactive)
7,COc1cccc(OC)c1C(=O)Nc1ccc(N2CCCCC2)cc1,9.75% (inactive)
8,Cc1cccc(NC(=O)c2sc(-c3ccccc3)nc2-c2ccc([N+](=O)[O-])cc2)c1,2.68% (inactive)
9,O=C1N/C(=C/c2cccn2-c2ccccc2)C(=O)N1c1cccc(Cl)c1,52.5% (active)
10,CCN1/C(=C/C(=S)Nc2ccccc2)Sc2ccccc21,0.08% (inactive)
11,COC(=O)c1ccc(CN2CCN(CCCc3ccccc3)C(CCO)C2)cc1 (configuration not stated),4.68% (inactive)
12,CC#CC[N+](C)(C)CCCCCC,43.8% (active)
13,COc1ccccc1N1CC(C(=O)Nc2ccc(S(=O)(=O)N3CCOCC3)cc2)CC1=O (configuration not stated),2.78% (inactive)
14,COc1ccccc1-c1nc(C#N)c(N2CCC(C(N)=O)CC2)o1,1.59% (inactive)
15,Cc1nnc(CN(C)Cc2cn[nH]c2-c2ccc(-c3ccccc3)cc2)o1,3.87% (inactive)
16,CSc1nc(N(C)NC(=O)c2cccc(C)c2)c2ccccc2n1,90.9% (active)
17,c1cnn(-c2cc(N3CCOCC3)ncn2)c1,5.98% (inactive)
18,O=C(Nc1cccc(F)c1)c1ccc(S(=O)(=O)N2CCCC2)cc1,7.79% (inactive)
19,Cc1ccc(-c2nn(-c3cccc(F)c3)cc2CNCCc2ccncc2)o1,43% (active)
20,Cc1ccc(-c2noc(CN3CCN(Cc4ccccc4)CC3)n2)cc1,3.84% (inactive)
21,COc1ccc(NC(=O)Nc2ccc3nc(C)c(C)nc3c2)cc1,1.19% (inactive)
22,COc1ccccc1C1C2=C(COC2=O)Nc2cc3c(cc21)OCO3 (configuration not stated),80.4% (active)
23,CN1/C(=C\C(=O)c2cccnc2Cl)C(C)(C)c2ccccc21,5.33% (inactive)

row,Structure (SMILES),inhibition
1,COc1ccc(C(=O)NC(=S)Nc2ccc(N3CCCC3)cc2)cc1OC,3.89% (inactive)
2,Cc1ccc(-c2cc(=O)c3ccc(Cl)cc3[nH]2)cc1,-0.93% (inactive)
3,CCOc1ccc(-c2n[nH]c(C)c2-c2ccccn2)c(O)c1,5.9% (inactive)
4,CC[C@H]1CN2CCc3cc(OC)c(OC)cc3[C@@H]2C[C@@H]1C[C@H]1NCCc2cc(OC)c(OC)cc21,100% (active)
5,Fc1ccc2[nH]c3c(N4CCN(Cc5ccc6c(c5)OCO6)CC4)ncnc3c2c1,43.4% (active)
6,O=C(Nc1ccccc1Cl)/C(Cl)=C(\Cl)S(=O)c1ccccc1 (configuration not stated),104% (active)
7,CCn1c2ccccc2c2cc(NC(=O)Nc3ccc([N+](=O)[O-])cc3C)ccc21,-1.24% (inactive)
8,Cc1cc(C)c2nc(SCC(=O)N(C)C3CCS(=O)(=O)C3)cc(C)c2c1 (configuration not stated),2.01% (inactive)
9,CCOc1ccc(-c2nc(N)ncc2-c2ccccc2OC)c(O)c1,-0.51% (inactive)
10,C/C(CC(=O)NC(C)c1ccccc1)=N\NC(N)=S (configuration not stated),-3.5% (inactive)
11,CN(C)C(=O)c1cccn(Cc2cccc(C(F)(F)F)c2)c1=O,1.53% (inactive)
12,COc1ccc(Nc2cc(C)nc(-n3nc(C)cc3C)n2)cc1,78% (active)
13,COc1ccccc1C1C(C#N)=C(N)Oc2c1c(-c1ccccc1)nn2-c1ccccc1 (configuration not stated),4.31% (inactive)
14,COc1ccccc1NC1=NC(c2ccc(Cl)cc2)N=C(N)N1 (configuration not stated),81.1% (active)
15,Cc1ccc(N/N=C2\COC(C)(C)CC2=O)cc1,-2.17% (inactive)
16,CC(C)NC(=S)N1CCN(C(c2ccccc2)c2ccccc2)CC1,5.27% (inactive)
17,COc1cccc(C(=O)Nc2ccc(N3CCCC3)cc2)c1,45.8% (active)
18,COc1ccc(NS(=O)(=O)c2ccc(NC(=O)c3ccc(N(C)S(C)(=O)=O)cc3)cc2)cc1,5.44% (inactive)
19,Cc1cc2cc(CNC(=O)c3cccs3)ccc2[nH]1,39% (active)
20,Cc1ccc(-c2c[n+](CC(=O)Nc3ccccc3)c3n2CCC3)cc1,0.41% (inactive)
21,CN(NC(=O)c1ccccc1)c1nc2ccccc2nc1C(F)(F)F,5.67% (inactive)
22,COc1ccc2[nH]c(C(=O)Nc3ccccc3Cl)cc2c1,-2.76% (inactive)
23,COc1ccccc1C(=O)Nc1nc2nc(-c3ccccc3)cc(=O)n2[nH]1,2.81% (inactive)
